Data as given in the supplement of paper PMC10849652.
About 8,800 targets were measured; listed, in parts, are those with a hit and a random draw of the rest. About 0.5% of all pairs of compound and target were hits. Unmarked numbers belong to inactive results.

Assays:
Test in all cases: log2 fold change, soluble protein after heating vs DMSO (PISA); higher = thermal stabilisation; K562 lysate, 10 uM; active = over 0.2 and 3.5 SD of the protein, either way, in both replicates (recomputed)
nilotinib = compound: Cc1cn(-c2cc(NC(=O)c3ccc(C)c(Nc4nccc(-c5cccnc5)n4)c3)cc(C(F)(F)F)c2)cn1 [nilotinib]
Procedure, shortened: (§1)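 To prepare the extract, K562 pellets were dounce-homogenised in PBS pH 7.4 with 1 mM MgCl2, giving crude material at 1 mg/mL protein. This was treated with 10 μM compound for 30 min, then heated in aliquots for 3 min over 48°C-58°C before pooling and addition of NP-40 to 0.5% at 4°C. Centrifugation at 21,000xg for 90 min left soluble protein in the supernatant, which TMTpro 16plex LC-MS/MS quantified with equalised channel sums. Results are log-two fold changes in thermal stability compared with solvent controls, from duplicates.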

[1] = compound: Cc1nc(Nc2n[nH]c3c2CN(C(=O)N[C@H](CN(C)C)c2ccccc2)C3(C)C)c2sccc2n1
Procedure, shortened: as §1

dasatinib = compound: Cc1nc(Nc2ncc(C(=O)Nc3c(C)cccc3Cl)s2)cc(N2CCN(CCO)CC2)n1 [dasatinib]
Procedure, shortened: as §1

[2] = compound: Cc1ncc(-c2ccnc(Nc3ccc(S(C)(=O)=O)cc3)n2)n1C(C)C
Procedure, shortened: as §1

[3] = compound: Cn1cc(-c2ccc3c(c2)CCN3C(=O)Cc2cccc(C(F)(F)F)c2)c2c(N)ncnc21
Procedure, shortened: as §1

quisinostat = compound: Cn1cc(CNCC2CCN(c3ncc(C(=O)NO)cn3)CC2)c2ccccc21 [quisinostat]
Procedure, shortened: as §1

tipifarnib = compound: Cn1cncc1[C@@](N)(c1ccc(Cl)cc1)c1ccc2c(c1)c(-c1cccc(Cl)c1)cc(=O)n2C [tipifarnib]
Procedure, shortened: as §1

[4] = compound: NC(=O)Nc1cc(-c2cccc(F)c2)sc1C(=O)N[C@H]1CCCNC1
Procedure, shortened: as §1

[5] = compound: NC(=O)c1cnc(N[C@@H]2CCCC[C@@H]2N)nc1Nc1cccc(-n2nccn2)c1
Procedure, shortened: as §1

[6] = compound: NC1(c2ccc(-c3nc4ccn5c(=O)[nH]nc5c4cc3-c3ccccc3)cc2)CCC1
Procedure, shortened: as §1

[7] = compound: NCC(=O)Nc1ccc(-n2nc(C(F)(F)F)cc2-c2ccc3c(ccc4ccccc43)c2)cc1
Procedure, shortened: as §1

vorinostat = compound: O=C(CCCCCCC(=O)Nc1ccccc1)NO [vorinostat]
Procedure, shortened: as §1

silmitasertib = compound: O=C(O)c1ccc2c(c1)nc(Nc1cccc(Cl)c1)c1ccncc12 [silmitasertib]
Procedure, shortened: as §1

[8] = compound: O=C1NC(=O)C(c2cnc3ccccn23)=C1c1cn2c3c(cc(F)cc13)CN(C(=O)N1CCCCC1)CC2
Procedure, shortened: as §1

entospletinib = compound: c1cn2cc(-c3ccc4cn[nH]c4c3)nc(Nc3ccc(N4CCOCC4)cc3)c2n1 [entospletinib]
Procedure, shortened: as §1

UniProt Q8N4C8, sequence (Q8N4C8 whole entry, looked up): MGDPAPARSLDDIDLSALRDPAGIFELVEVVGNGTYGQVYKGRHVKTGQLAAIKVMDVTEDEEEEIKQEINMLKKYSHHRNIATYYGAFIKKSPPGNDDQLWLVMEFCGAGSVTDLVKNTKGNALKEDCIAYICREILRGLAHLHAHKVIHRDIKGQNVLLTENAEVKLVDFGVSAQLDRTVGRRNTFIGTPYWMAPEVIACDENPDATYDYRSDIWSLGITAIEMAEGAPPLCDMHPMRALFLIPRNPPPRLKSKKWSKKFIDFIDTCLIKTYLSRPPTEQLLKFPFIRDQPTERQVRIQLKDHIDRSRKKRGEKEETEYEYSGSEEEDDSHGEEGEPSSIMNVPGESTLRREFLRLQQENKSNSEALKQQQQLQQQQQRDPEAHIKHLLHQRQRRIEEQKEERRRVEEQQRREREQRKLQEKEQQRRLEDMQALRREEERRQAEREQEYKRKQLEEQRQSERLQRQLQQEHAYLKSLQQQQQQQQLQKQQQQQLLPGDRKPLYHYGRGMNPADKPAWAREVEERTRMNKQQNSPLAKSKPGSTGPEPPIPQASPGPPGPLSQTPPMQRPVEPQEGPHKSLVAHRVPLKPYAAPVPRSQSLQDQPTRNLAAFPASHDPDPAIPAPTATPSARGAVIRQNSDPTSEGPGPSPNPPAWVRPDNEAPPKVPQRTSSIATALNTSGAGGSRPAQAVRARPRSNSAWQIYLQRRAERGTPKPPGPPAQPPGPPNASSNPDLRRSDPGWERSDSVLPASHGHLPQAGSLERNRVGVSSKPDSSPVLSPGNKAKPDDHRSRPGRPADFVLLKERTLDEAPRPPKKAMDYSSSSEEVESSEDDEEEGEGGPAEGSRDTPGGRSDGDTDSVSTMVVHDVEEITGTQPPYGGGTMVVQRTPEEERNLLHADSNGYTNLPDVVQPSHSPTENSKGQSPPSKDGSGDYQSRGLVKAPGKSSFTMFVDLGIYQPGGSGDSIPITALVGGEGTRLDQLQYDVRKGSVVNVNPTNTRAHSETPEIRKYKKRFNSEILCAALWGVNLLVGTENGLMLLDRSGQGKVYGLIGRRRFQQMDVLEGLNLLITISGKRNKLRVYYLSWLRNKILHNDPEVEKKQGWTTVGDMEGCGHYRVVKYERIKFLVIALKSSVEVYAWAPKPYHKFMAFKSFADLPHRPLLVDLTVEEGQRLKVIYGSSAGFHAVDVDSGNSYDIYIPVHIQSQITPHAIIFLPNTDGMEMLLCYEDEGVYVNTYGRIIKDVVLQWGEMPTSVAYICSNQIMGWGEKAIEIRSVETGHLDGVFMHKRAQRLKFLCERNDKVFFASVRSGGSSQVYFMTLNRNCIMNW
UniProt Q9NVC6, sequence (Q9NVC6 whole entry, looked up): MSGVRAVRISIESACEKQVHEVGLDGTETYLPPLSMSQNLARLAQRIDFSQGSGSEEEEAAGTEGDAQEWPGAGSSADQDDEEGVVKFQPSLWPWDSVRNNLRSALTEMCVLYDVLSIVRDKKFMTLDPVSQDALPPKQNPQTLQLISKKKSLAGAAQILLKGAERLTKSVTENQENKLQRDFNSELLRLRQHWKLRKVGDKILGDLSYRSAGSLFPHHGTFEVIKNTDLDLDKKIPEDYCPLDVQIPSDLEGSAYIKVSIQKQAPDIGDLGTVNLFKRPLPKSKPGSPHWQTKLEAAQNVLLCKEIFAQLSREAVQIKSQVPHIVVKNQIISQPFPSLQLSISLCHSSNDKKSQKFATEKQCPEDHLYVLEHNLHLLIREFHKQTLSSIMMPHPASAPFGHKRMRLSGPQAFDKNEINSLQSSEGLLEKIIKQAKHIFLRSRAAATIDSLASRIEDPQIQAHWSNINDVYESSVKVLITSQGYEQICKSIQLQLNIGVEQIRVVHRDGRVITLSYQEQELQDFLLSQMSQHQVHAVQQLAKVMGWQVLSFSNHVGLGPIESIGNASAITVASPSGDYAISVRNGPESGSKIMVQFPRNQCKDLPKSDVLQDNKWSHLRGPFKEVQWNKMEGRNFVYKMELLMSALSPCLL
UniProt P40692, sequence (P40692 whole entry, looked up): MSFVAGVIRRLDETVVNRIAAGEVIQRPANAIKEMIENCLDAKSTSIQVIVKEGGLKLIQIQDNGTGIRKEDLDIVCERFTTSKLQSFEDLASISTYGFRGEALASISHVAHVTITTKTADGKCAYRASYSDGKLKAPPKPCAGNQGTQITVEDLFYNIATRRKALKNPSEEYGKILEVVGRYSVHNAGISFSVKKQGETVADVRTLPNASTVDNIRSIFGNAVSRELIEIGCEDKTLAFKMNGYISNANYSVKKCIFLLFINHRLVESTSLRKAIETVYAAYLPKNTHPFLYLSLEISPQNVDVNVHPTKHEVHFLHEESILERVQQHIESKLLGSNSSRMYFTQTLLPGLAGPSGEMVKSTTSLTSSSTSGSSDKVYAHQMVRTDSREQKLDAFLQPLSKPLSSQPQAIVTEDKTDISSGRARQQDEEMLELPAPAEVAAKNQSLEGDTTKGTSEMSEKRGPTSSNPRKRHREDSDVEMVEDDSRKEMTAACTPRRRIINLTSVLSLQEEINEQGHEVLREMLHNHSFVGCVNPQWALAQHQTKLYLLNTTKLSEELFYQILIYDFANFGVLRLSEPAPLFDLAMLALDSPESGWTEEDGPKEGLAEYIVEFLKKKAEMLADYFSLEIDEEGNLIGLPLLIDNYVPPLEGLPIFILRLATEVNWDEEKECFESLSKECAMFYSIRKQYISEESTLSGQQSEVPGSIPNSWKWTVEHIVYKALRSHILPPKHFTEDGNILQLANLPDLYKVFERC
UniProt Q16539, sequence (Q16539 whole entry, looked up): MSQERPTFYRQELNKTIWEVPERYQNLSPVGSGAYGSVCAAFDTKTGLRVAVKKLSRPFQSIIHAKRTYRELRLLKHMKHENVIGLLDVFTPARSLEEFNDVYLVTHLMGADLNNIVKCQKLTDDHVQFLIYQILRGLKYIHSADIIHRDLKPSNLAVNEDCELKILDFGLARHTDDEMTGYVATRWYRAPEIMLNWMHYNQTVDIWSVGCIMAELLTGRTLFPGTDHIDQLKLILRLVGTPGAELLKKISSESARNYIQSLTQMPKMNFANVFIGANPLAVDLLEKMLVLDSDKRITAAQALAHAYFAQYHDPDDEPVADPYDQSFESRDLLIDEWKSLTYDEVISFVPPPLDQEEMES
UniProt Q9BW19, sequence (Q9BW19 whole entry, looked up): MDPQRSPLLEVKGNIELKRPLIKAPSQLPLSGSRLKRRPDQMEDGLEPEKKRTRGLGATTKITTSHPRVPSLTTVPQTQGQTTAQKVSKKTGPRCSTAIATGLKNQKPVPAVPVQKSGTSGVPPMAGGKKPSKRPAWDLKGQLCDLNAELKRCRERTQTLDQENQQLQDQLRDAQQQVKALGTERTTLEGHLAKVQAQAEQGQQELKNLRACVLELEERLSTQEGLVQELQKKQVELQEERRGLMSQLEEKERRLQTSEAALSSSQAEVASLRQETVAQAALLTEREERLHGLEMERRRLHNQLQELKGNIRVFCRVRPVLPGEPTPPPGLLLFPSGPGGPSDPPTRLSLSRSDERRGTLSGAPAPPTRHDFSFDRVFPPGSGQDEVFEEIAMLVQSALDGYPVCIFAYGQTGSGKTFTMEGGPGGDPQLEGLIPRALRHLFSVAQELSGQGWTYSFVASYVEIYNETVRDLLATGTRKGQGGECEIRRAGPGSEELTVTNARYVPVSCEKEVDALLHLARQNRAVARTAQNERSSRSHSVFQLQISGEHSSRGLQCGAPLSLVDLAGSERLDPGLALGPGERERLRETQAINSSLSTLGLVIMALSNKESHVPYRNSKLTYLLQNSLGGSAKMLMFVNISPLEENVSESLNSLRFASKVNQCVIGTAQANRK
UniProt Q9BV79, sequence (Q9BV79 whole entry, looked up): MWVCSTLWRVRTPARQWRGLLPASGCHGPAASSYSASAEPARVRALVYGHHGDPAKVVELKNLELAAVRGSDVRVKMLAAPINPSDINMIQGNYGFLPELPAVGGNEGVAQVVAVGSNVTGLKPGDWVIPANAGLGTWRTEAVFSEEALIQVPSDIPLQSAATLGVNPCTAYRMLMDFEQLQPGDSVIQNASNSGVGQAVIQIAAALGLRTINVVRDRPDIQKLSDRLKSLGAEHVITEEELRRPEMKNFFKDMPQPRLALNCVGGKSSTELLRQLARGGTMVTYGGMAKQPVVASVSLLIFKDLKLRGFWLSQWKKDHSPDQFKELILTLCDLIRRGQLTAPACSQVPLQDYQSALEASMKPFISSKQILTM
UniProt O00522, sequence (O00522 whole entry, looked up): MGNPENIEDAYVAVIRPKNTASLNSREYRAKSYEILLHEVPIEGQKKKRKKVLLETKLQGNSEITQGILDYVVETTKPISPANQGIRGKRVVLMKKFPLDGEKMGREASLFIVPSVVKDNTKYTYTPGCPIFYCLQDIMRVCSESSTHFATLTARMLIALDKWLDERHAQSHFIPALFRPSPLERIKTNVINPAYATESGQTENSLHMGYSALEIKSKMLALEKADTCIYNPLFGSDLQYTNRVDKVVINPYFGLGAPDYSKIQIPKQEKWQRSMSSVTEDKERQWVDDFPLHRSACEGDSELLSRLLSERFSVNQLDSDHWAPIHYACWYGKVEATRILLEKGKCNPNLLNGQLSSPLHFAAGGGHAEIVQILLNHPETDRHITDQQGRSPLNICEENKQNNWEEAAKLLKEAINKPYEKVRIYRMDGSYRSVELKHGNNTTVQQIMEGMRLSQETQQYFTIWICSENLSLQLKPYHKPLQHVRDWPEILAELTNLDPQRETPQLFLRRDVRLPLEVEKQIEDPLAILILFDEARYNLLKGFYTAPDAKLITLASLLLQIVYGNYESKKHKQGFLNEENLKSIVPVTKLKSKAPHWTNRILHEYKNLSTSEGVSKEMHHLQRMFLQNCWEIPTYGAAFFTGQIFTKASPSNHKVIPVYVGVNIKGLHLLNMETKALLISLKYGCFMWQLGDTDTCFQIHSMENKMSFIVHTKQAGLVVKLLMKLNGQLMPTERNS

| Target | log2 fold change (nilotinib) | log2 fold change [1] | log2 fold change (dasatinib) | log2 fold change [2] | log2 fold change [3] | log2 fold change (quisinostat) | log2 fold change (tipifarnib) | log2 fold change [4] | log2 fold change [5] | log2 fold change [6] | log2 fold change [7] | log2 fold change (vorinostat) | log2 fold change (silmitasertib) | log2 fold change [8] | log2 fold change (entospletinib) |
| --- | --- | --- | --- | --- | --- | --- | --- | --- | --- | --- | --- | --- | --- | --- | --- |
| LIMK2 isoform 3 (UniProt P53671) | 0.074 | 0.06 | -0.126 | 0.07 | -0.099 | -0.003 | -0.05 | -0.066 | -0.064 | 0.008 | -0.011 | -0.21 | 0.114 | 0.021 | -0.055 |
| KNL1 (UniProt Q8NG31) | 0.011 | -0.004 | -0.014 | 0.02 | 0.012 | -0.048 | -0.06 | 0.023 | 0.024 | -0.001 | 0.022 | -0.254 (active) | -0.003 | -0.009 | -0.011 |
| KIF21A isoform 5 (UniProt Q7Z4S6) | 0.011 | 0.036 | 0.001 | 0 | 0.001 | -0.011 | -0.048 | 0.048 | -0.009 | -0.028 | 0.005 | -0.239 (active) | -0.004 | 0.007 | -0.058 |
| KIFC1 (UniProt Q9BW19) | -0.008 | 0.003 | -0.031 | -0.002 | 0.034 | -0.055 | 0.006 | 0.001 | -0.024 | -0.025 | 0.02 | -0.898 (active) | 0.03 | -0.04 | -0.002 |
| MINK1 (UniProt Q8N4C8) | -0.227 | -0.206 | -0.077 | 0.199 | -0.016 | -0.062 | 0.289 | 0.782 (active) | -0.023 | 0.02 | -0.02 | -0.205 | -0.109 | 0.043 | 0.182 |
| LAMP1 (UniProt P11279) | 0.021 | -0.033 | -0.058 | 0.002 | -0.036 | -0.113 | -0.012 | 0.016 | -0.003 | -0.017 | 0.007 | 0.095 | -0.009 | -0.05 | -0.004 |
| MLH1 (UniProt P40692) | 0 | 0.014 | -0.007 | 0.03 | 0.031 | -0.043 | 0.005 | 0.061 | 0.067 | -0.046 | 0.04 | -0.312 (active) | 0.025 | 0.005 | 0.022 |
| MAPK8 isoform 3 (UniProt P45983) | 0.051 | -0.007 | 0.054 | 0.326 (active) | 0.07 | -0.139 | 0.006 | 0.093 | 0.115 | -0.062 | 0.064 | -0.395 (active) | 0.007 | 0.038 | -0.039 |
| MAPK14 (UniProt Q16539) | 0.563 | 0.038 | 0.984 (active) | 0.069 | -0.029 | -0.025 | -0.137 | -0.012 | -0.005 | -0.042 | -0.007 | -0.294 | 0.279 | 0.015 | -0.005 |
| KRIT1 (UniProt O00522) | -0.011 | -0.04 | 0.027 | 0.041 | -0.048 | -0.147 | -0.135 | 0.09 | 0.021 | -0.005 | -0.125 | -0.046 | -0.013 | -0.02 | 0.012 |
| MAPK1 (UniProt P28482) | -0.042 | 0.205 | -0.014 | 0.091 | -0.01 | 0.07 | 0.011 | 0.01 | 0.088 | 0.003 | -0.027 | 0.039 | 0.042 | -0.005 | -0.039 |
| LPIN1 isoform 7 (UniProt Q14693) | -0.032 | 0.026 | -0.107 | 0.182 | 0.028 | -0.032 | -0.104 | 0.035 | -0.04 | 0.003 | 0.052 | -0.489 (active) | -0.014 | 0.004 | -0.193 |
| MED17 (UniProt Q9NVC6) | -0.011 | 0.036 | -0.033 | -0.116 | -0.014 | -0.033 | -0.075 | 0.019 | 0.038 | 0.005 | -0.051 | -0.392 (active) | -0.008 | -0.006 | 0.083 |
| MICU1 isoform 3 (UniProt Q9BPX6) | 0.01 | -0.044 | -0.02 | -0.015 | 0.027 | 0.002 | -0.015 | -0.026 | 0.06 | -0.021 | -0.085 | -0.133 | 0.065 | -0.003 | -0.019 |
| MORC2 (UniProt Q9Y6X9) | -0.012 | -0.02 | -0.046 | 0.006 | 0.051 | -0.05 | 0.024 | 0.049 | 0.028 | -0.001 | 0.014 | -0.328 (active) | 0.103 | -0.015 | 0.013 |
| LRCH3 (UniProt Q96II8) | -0.003 | -0.029 | -0.095 | 0.064 | 0.038 | -0.16 | -0.029 | -0.005 | 0.011 | -0.025 | 0.053 | -0.535 (active) | 0.048 | -0.03 | -0.009 |
| MAP4 isoform 5 (UniProt P27816) | -0.168 | -0.029 | -0.371 | 0.291 | 0.029 | -0.036 | -0.101 | 0.03 | -0.02 | -0.213 | 0.001 | 0.359 | 0.074 | 0.087 | 0.063 |
| MED14 (UniProt O60244) | 0.027 | -0.013 | -0.012 | -0.015 | 0.011 | -0.021 | -0.013 | 0.011 | 0.015 | 0.047 | -0.01 | -0.21 (active) | -0.035 | 0.002 | -0.084 |
| MECR (UniProt Q9BV79) | -0.085 | 0.012 | -0.03 | -0.004 | 0.02 | 0.07 | -0.009 | -0.041 | 0.02 | -0.028 | -0.037 | -0.268 (active) | 0.009 | -0.016 | 0.011 |
